# Compound: Nc1ncnc2c1ncn2[C@@H]1O[C@H](COP(=O)(O)OP(=O)(O)OP(=O)(O)O)[C@@H](O)[C@H]1O [adenosine 5'-triphosphate]
# Assay: log2 fold change of tryptic peptide abundance, ligand vs vehicle (limited proteolysis) (log2 ratio); higher = more trypsin-susceptible (destabilized)
# Conditions: ligand concentration: 5 mM; sample: E. coli desalted lysate; replicate design: treated before aliquoting
# Procedure: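 HT-PELSA: desalted E. coli K-12 BW25113 lysate (with 12 mM MgCl2) incubated with 5 mM ATP (pH 7) or water for 30 min at 25 C, then a 4 min trypsin pulse at 22 C. Peptides were quantified by DIA-MS (4 replicates). Value is the peptide log2 fold change (treated/control); negative = stabilized. Scale: negative = ligand-stabilized region.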
# 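Also: lysate desalted by size exclusion to strip endogenous ATP, peptide intensities built from DIA-NN precursor signals, and peptides missing any value discarded before comparison.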
row,Target,log2 fold change
1,"UniProt P33371 (peptide sequence: ICPELQNASR, peptide start residue: 49)",0.883
2,"UniProt P37692 (peptide sequence: AYVLPNSFK, peptide start residue: 84)",-1.08
3,"UniProt P0A6B4 (peptide sequence: QLAIFNTFCEGKPGQR, peptide start residue: 174)",0.707
4,"UniProt P37691 (peptide sequence: MTSNLFGMQK, peptide start residue: 128)",0.503
5,"UniProt Q47146 (peptide sequence: GITLPSNSTGGVK, peptide start residue: 375)",-0.706
6,"UniProt P12282 (peptide sequence: QTLHSDATVGQPK, peptide start residue: 74)",-1.54
7,"UniProt P06149 (peptide sequence: VRDIEADTPAR, peptide start residue: 232)",-1.35
8,"UniProt P18392 (peptide sequence: EHIFEPFVR, peptide start residue: 367)",-1.71
9,"UniProt P75830 (peptide sequence: TNLDYTR, peptide start residue: 179)",-0.551
10,"UniProt P0ACW6 (peptide sequence: FMSLFDKHNK, peptide start residue: 19)",-0.425
11,"UniProt P23837 (peptide sequence: EITEQYEGK, peptide start residue: 451)",-1.72
12,"UniProt P77739 (peptide sequence: IGWQLELAAEK, peptide start residue: 152)",-0.651

# Reference: the supplement of paper PMC12819154, “High-throughput peptide-centric local stability assay extends protein–ligand identification to membrane proteins, tissues and bacteria” (Nature Structural & Molecular Biology, 2025)
